In PMC7862700, “An all-to-all approach to the identification of sequence-specific readers for epigenetic DNA modifications on cytosine”:

Key:
Test in all cases: DAPPL (digital affinity profiling via proximity ligation, sequencing); 10 mM Tris-HCl pH 7.5, 50 mM NaCl, 1 mM DTT, 4% glycerol, room temperature, 30 min; GST-TFs on glutathione beads, 16-mer random dsDNA library, 0.1% formaldehyde crosslink after washing; high values mean tight binding
Settings in all cases: protein: recombinant; tags: N-terminal GST; dsDNA, one strand shown
[1] = biological target: T1, EHF (Homo sapiens, UniProt Q9NZC4 1-300)
T1 sequence: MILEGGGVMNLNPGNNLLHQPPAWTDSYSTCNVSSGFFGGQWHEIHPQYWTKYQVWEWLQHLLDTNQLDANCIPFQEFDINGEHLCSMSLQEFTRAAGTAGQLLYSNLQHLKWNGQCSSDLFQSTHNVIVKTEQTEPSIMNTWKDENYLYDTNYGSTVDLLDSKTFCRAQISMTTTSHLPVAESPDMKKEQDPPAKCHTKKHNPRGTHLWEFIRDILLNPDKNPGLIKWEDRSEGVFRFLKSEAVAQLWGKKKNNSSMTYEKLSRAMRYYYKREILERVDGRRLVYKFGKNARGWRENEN
Outline: (§1)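 Pools were built from human transcription factors expressed in yeast as GST fusions, captured on glutathione beads and DNA-barcoded, along with a tag-only sample. Incubation with 200 nmole of a 16-mer random double-stranded DNA library lasted 30 min at room temperature in Tris/NaCl/DTT/glycerol buffer, and was followed by washing, 0.1% formaldehyde crosslinking, proximity ligation, PCR amplification and Illumina NextSeq500 sequencing. Binding signal is the quotient of each hexamer's read frequency for a factor and its frequency for the tag-only sample.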

[2] = biological target: SPI1 (Homo sapiens, UniProt P17947 1-270)
Outline: as §1

[3] = biological target: T2, ELK4 (Homo sapiens, UniProt P28324-2 1-405)
T2 sequence: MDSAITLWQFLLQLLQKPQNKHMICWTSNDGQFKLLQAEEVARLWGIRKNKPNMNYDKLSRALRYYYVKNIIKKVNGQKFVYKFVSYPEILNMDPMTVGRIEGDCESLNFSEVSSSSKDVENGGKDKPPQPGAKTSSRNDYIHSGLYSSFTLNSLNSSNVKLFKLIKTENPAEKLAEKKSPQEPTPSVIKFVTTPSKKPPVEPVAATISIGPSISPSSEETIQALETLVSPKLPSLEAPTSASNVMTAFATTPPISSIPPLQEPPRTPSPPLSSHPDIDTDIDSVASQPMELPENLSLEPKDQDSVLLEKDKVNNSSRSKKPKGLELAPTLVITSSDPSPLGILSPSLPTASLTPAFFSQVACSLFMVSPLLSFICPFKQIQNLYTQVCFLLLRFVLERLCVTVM
Outline: as §1

[4] = biological target: T3, ETV7 (Homo sapiens, UniProt Q9Y603 1-341)
T3 sequence: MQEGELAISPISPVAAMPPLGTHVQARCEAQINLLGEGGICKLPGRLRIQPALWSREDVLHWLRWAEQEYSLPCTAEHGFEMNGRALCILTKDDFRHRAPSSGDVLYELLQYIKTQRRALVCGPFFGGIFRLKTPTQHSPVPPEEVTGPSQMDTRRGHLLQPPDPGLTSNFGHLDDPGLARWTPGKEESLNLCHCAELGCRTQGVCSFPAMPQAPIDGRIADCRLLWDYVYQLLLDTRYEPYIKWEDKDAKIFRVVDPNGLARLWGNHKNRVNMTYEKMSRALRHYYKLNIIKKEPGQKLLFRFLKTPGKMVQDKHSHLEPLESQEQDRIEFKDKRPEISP
Outline: as §1

[5] = biological target: T4, ETV3L (Homo sapiens, UniProt Q6ZN32 1-361)
T4 sequence: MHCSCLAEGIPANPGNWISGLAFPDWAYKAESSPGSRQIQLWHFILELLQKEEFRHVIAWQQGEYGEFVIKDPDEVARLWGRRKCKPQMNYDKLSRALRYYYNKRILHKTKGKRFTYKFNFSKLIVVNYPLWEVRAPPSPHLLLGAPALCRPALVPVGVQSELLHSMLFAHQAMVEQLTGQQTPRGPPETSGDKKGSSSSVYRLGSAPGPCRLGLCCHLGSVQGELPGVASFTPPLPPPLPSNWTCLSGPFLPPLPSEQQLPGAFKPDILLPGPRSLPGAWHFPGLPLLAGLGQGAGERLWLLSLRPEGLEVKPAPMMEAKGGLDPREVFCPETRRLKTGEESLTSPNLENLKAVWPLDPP
Outline: as §1

[6] = biological target: ETV1 (Homo sapiens, UniProt P50549 1-477)
Chain of ETV1 (P50549 whole entry): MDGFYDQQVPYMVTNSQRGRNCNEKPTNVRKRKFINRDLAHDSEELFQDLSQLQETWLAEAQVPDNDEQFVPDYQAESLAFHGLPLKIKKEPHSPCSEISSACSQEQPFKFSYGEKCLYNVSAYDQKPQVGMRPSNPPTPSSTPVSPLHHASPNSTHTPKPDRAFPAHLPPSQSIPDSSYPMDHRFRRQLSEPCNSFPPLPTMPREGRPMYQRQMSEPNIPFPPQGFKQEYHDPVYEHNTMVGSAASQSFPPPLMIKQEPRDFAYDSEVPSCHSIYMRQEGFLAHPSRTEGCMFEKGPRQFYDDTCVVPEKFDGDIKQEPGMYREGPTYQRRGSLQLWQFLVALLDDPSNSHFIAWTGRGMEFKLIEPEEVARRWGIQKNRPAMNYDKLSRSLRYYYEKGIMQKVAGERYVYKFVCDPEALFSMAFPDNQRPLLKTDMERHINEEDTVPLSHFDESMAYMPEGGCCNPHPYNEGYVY
Outline: as §1

[7] = biological target: T5, ERF (Homo sapiens, UniProt P50548 1-548)
T5 sequence: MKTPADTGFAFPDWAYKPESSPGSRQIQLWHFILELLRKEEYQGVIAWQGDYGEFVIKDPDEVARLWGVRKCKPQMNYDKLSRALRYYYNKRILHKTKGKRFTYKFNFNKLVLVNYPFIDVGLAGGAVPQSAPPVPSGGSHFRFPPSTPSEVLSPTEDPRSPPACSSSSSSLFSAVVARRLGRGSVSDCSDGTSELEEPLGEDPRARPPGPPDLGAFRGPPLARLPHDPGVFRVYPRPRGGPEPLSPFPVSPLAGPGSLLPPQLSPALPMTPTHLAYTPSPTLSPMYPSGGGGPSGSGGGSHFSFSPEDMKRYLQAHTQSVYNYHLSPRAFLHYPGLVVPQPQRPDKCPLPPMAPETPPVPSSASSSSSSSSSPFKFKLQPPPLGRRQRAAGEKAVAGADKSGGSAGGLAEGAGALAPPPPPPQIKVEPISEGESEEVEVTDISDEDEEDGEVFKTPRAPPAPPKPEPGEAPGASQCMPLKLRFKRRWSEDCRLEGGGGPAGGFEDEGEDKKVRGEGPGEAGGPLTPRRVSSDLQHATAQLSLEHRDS
Outline: as §1

[8] = biological target: T6, ETV3 (Homo sapiens, UniProt P41162-2 1-143)
T6 sequence: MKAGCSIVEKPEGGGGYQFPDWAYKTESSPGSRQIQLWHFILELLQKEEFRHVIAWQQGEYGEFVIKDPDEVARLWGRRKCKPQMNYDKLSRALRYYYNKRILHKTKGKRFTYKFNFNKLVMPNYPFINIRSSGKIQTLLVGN
Outline: as §1

[9] = biological target: T7, ETV2 (Homo sapiens, UniProt O00321 1-342)
T7 sequence: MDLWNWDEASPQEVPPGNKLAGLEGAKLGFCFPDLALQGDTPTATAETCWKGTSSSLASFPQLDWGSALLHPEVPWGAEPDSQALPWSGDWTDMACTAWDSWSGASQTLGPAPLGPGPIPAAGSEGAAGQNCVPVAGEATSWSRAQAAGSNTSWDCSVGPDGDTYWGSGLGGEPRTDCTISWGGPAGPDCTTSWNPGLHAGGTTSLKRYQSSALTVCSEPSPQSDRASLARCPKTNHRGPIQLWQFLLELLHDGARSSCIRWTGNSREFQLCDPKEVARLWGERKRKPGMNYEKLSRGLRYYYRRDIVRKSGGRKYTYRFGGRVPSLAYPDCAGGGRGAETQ
Outline: as §1

[10] = biological target: T8, ELK3 (Homo sapiens, UniProt P41970 1-407)
T8 sequence: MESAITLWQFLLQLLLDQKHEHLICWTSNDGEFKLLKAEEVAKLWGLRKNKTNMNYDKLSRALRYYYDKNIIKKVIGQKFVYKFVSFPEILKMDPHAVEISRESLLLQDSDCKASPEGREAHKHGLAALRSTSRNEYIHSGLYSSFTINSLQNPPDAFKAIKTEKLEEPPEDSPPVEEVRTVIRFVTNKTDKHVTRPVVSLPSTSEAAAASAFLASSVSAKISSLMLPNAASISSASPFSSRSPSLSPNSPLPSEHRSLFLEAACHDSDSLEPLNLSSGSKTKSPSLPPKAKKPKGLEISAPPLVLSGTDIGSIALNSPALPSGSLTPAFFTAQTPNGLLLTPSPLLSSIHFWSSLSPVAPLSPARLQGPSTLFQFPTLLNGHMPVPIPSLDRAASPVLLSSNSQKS
Outline: as §1

[11] = biological target: T9, SPDEF (Homo sapiens, UniProt O95238 1-335)
T9 sequence: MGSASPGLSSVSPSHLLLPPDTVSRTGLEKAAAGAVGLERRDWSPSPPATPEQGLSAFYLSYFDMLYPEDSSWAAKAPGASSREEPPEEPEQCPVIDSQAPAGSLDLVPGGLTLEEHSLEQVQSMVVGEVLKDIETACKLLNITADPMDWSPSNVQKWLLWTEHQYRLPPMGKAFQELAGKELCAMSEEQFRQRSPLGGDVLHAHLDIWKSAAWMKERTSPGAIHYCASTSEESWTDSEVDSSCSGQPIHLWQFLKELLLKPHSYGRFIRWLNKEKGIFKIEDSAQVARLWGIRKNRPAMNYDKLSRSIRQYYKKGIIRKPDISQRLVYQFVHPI
Outline: as §1

[12] = biological target: CRX (Homo sapiens, UniProt O43186 1-299)
Chain of CRX (O43186 whole entry): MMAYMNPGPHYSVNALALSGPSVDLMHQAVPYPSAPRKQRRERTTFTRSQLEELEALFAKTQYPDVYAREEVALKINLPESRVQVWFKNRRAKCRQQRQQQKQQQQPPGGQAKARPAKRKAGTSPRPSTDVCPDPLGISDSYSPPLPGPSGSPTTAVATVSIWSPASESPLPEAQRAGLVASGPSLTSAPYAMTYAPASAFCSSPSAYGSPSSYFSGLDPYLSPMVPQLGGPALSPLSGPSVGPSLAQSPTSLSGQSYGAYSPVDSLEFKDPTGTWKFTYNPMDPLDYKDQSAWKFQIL
Outline: as §1

[13] = biological target: ELF1 (Homo sapiens, UniProt P32519 1-619)
Chain of ELF1 (P32519 whole entry): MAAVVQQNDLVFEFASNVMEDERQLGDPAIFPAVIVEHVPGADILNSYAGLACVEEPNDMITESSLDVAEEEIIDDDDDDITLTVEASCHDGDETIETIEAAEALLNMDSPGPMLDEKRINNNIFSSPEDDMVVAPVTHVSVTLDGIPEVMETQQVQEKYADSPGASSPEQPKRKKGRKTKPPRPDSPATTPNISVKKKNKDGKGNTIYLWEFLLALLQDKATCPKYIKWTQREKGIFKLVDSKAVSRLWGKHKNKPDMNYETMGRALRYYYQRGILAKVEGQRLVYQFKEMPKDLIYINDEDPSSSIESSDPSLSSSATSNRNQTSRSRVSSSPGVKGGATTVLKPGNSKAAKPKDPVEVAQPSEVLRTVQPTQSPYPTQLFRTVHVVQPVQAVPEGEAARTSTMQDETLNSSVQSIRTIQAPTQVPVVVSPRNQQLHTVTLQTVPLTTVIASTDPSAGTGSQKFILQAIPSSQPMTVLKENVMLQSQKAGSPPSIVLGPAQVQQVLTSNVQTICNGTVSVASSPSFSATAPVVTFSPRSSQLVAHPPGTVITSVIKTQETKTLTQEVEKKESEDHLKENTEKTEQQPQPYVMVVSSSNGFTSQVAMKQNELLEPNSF
Outline: as §1

[14] = biological target: T10, ELF3 (Homo sapiens, UniProt P78545 1-371)
T10 sequence: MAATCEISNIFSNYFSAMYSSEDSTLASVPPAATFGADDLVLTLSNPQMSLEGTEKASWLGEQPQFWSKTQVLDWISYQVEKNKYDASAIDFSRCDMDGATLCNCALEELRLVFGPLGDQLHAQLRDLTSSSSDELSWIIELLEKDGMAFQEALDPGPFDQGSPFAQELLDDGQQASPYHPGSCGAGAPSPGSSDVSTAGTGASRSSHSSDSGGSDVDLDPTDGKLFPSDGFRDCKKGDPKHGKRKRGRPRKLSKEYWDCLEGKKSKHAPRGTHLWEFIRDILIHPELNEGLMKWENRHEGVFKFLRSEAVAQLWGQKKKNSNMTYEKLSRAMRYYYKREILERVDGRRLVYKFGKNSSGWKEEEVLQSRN
Outline: as §1

[15] = biological target: T11, GABPA (Homo sapiens, UniProt Q06546 1-454)
T11 sequence: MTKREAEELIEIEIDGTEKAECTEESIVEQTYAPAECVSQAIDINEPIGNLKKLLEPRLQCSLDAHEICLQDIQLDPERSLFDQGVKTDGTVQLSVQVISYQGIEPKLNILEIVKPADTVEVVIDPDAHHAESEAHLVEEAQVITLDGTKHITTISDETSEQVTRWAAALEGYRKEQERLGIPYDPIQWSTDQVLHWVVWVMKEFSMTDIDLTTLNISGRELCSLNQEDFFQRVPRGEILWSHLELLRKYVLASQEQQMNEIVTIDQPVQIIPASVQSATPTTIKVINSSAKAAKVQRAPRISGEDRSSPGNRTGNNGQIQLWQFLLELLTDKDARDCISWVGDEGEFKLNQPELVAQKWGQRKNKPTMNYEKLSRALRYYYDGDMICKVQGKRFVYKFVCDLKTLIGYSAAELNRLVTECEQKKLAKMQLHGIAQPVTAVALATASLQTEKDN
Outline: as §1

For GGCTGC, the binding signal [1] was 1.02 fold enrichment (6-mer frequency, TF over GST control), the binding signal [2] was 1.01 fold enrichment (6-mer frequency, TF over GST control) and the binding signal [3] was 1 fold enrichment (6-mer frequency, TF over GST control). For the same sequence, the binding signal [4] was 1.14 fold enrichment (6-mer frequency, TF over GST control).
With GTTGTG the binding signal [3] was 1.07 fold enrichment (6-mer frequency, TF over GST control) and the binding signal [5] was 1.02 fold enrichment (6-mer frequency, TF over GST control).
For CAACGG, the binding signal [3] was 1.01 fold enrichment (6-mer frequency, TF over GST control), the binding signal [6] was 1.01 fold enrichment (6-mer frequency, TF over GST control) and the binding signal [7] was 1.08 fold enrichment (6-mer frequency, TF over GST control). For the same sequence, the binding signal [8] was 1.01 fold enrichment (6-mer frequency, TF over GST control).
CCATAG was tested, and the binding signal [3] was 1.06 fold enrichment (6-mer frequency, TF over GST control) and the binding signal [9] was 1.01 fold enrichment (6-mer frequency, TF over GST control).
With GCAAAG the binding signal [9] was 1.12 fold enrichment (6-mer frequency, TF over GST control).
GCATAT was tested, and the binding signal [10] was 1.04 fold enrichment (6-mer frequency, TF over GST control), the binding signal [3] was 1.07 fold enrichment (6-mer frequency, TF over GST control) and the binding signal [9] was 1.02 fold enrichment (6-mer frequency, TF over GST control). The binding signal [11] was 1.01 fold enrichment (6-mer frequency, TF over GST control) and the binding signal [4] was 1.08 fold enrichment (6-mer frequency, TF over GST control).
AAGCCA was tested, and the binding signal [3] was 1.02 fold enrichment (6-mer frequency, TF over GST control) and the binding signal [12] was 1.12 fold enrichment (6-mer frequency, TF over GST control).
For TCAGTA, the binding signal [13] was 1.01 fold enrichment (6-mer frequency, TF over GST control), the binding signal [3] was 1.01 fold enrichment (6-mer frequency, TF over GST control) and the binding signal [9] was 1.03 fold enrichment (6-mer frequency, TF over GST control). The binding signal [14] was 1.08 fold enrichment (6-mer frequency, TF over GST control), the binding signal [12] was 1.07 fold enrichment (6-mer frequency, TF over GST control) and the binding signal [8] was 1.03 fold enrichment (6-mer frequency, TF over GST control).
In the case of GTAGCG, the binding signal [3] is reported as 1.01 fold enrichment (6-mer frequency, TF over GST control) and the binding signal [8] is reported as 1.01 fold enrichment (6-mer frequency, TF over GST control).
In the case of CAAGCC, the binding signal [15] is reported as 1.03 fold enrichment (6-mer frequency, TF over GST control), the binding signal [10] is reported as 1.06 fold enrichment (6-mer frequency, TF over GST control) and the binding signal [3] is reported as 1.07 fold enrichment (6-mer frequency, TF over GST control). For the same sequence, the binding signal [9] was 1.06 fold enrichment (6-mer frequency, TF over GST control), the binding signal [14] was 1.12 fold enrichment (6-mer frequency, TF over GST control) and the binding signal [4] was 1.02 fold enrichment (6-mer frequency, TF over GST control). For the same sequence, the binding signal [8] was 1.02 fold enrichment (6-mer frequency, TF over GST control).
With GGCCTG the binding signal [3] was 1.08 fold enrichment (6-mer frequency, TF over GST control), the binding signal [9] was 1.06 fold enrichment (6-mer frequency, TF over GST control) and the binding signal [5] was 1.04 fold enrichment (6-mer frequency, TF over GST control). The binding signal [4] was 1.03 fold enrichment (6-mer frequency, TF over GST control).
